Among the data in PubChem BioAssay (Tox21) are Potency and outcome values, retold here.

Inconclusive results are not listed. Active and inactive are the calls of the source. Unless noted, the call rests on the fitted dose curve; in most records, active means well fitted curve in the direction sought with a large enough effect in the repeat runs; inconclusive means weak or mixed curves; inactive means no such curve, though single readings can be large; an effect the other way counts as inactive or inconclusive.

Assay [1] is described as follows: qHTS assay to identify small molecule agonists of the RXR signaling pathway - cell viability counter screen (AID 1159529). Further: nearly all actives have a fitted effect of over 50% in size. Further: potency means the concentration at half of the fitted maximal effect. The method in brief: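 Cell viability is measured by CellTiter-Glo luminescence, 30 min at room temperature, in wells already read for beta-lactamase. Engineered HEK 293T cells (RXR-alpha-UAS-bla) are dosed 16 hr at 37 C. Tetraoctyl ammonium bromide serves as positive control.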
On the technique in general: In qHTS, concentration-response curves come from the screen itself.

The nature of assay [2]: qHTS assay to identify small molecule antagonists of the retinoid acid receptor (RAR) signaling pathway - cell viability counter screen (AID 1159551). Further: nearly all actives have a fitted effect of over 35% in size. The gist of the method: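 Luminescent ATP quantitation (CellTiter-Glo) gave cell viability in C3RL4 cells exposed to test chemicals for 6 h at 37 C alongside 1 uM final retinol.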
The nature of assay [3]: qHTS assay to identify small molecule agonists of the retinoic acid receptor (RAR) signaling pathway (AID 1159553). The method in brief: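 Luminescence from a RARE-driven luciferase reporter in C3RL4 cells served as the read-out, measured after 30 min with detection reagent at room temperature. Compounds in DMSO were applied for 6 hr at 37 C following overnight seeding.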

Assay [4] in a line: qHTS assay to identify small molecule antagonists of the estrogen related receptor (ERR) signaling pathway from Tox21 library - cell viability counter screen (AID 1224834). Further: nearly all actives have a fitted effect of over 30% in size. The method in brief: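 Fluorescence from CellTiter-Fluor gives the viability read-out, taken 30 min after reagent addition. Before that, ERR cells seeded 6 h earlier were incubated with compounds for 17.5 h at 37 C.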

The target of assay [5] is Luciferin 4-monooxygenase (Photinus pyralis) (UniProt P08659). The assay is described as follows: qHTS assay to identify small molecule inhibitors of firefly luciferase (AID 1224835). Further: series mostly up to about 120 µM; nearly all actives have a fitted effect of over 25% in size. The method in brief: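 Inhibition of purified Photinus luciferase is measured by luminescence. Substrate levels (D-luciferin, ATP) sit at their KM values. Each compound is tested in a concentration series.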
Sequence of Luciferin 4-monooxygenase (Photinus pyralis) (P08659 whole entry, looked up): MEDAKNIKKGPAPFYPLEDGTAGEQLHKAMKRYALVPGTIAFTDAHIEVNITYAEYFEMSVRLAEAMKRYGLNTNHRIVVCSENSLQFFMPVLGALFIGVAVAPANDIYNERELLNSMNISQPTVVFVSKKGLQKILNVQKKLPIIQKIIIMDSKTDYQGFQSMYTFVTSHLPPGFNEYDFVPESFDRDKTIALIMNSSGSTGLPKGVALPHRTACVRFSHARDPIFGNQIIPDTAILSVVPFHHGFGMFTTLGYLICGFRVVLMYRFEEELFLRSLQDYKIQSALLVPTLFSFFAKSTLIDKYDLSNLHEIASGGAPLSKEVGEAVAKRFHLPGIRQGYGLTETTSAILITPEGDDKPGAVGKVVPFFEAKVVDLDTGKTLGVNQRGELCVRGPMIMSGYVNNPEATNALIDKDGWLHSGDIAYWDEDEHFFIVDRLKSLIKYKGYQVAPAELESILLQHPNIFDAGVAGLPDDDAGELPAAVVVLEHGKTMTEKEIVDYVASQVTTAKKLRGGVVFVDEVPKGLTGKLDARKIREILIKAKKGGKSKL

Assay [6] in a line: qHTS assay to identify small molecule agonists of the constitutive androstane receptor (CAR) signaling pathway - cell viability counter screen (AID 1224836). Further: series mostly up to about 92 µM; nearly all actives have a fitted effect of over 45% in size. The method in brief: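 Counter screen multiplexed with the CAR reporter readout: HepG2 cells co-transfected with hCAR and the CYP2B6-2.2kb construct receive a 15-concentration compound series and 0.75 uM PK11195 (final), then CellTiter-Fluor fluorescence is read after 23 h.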

Assay [7] in a line: qHTS assay to identify small molecule antagonists of the constitutive androstane receptor (CAR) signaling pathway - cell viability counter screen (AID 1224837). Further: series mostly up to about 92 µM; nearly all actives have a fitted effect of over 45% in size. The method in brief: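 HepG2-CYP2B6-hCAR cells, 2500/well, 4 hr pre-incubation; compound titration, 15 conc.; CITCO 50 nM final; 23 hr, 37 C/5% CO2; CellTiter-Fluor, fluorescence intensity.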
Assay [8] addresses Nuclear receptor subfamily 1 group I member 3 (Homo sapiens) (UniProt Q14994). The assay is described as follows: qHTS assay to identify small molecule antagonists of the constitutive androstane receptor (CAR) signaling pathway (AID 1224838).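 Further: HepG2 cells stably expressing hCAR with CYP2B6 luciferase reporter stimulated by CITCO; nearly all actives have a fitted effect of over 40% in size.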 Further: potency means the concentration at half of the fitted maximal effect. The method in brief: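 HepG2-CYP2B6-hCAR cells; 4 h pre-incubation; cpd (15 conc) + CITCO 50 nM final; 24 h, 37 C/5% CO2; ONE-Glo, luminescence.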

For assay [9] the target is unchanged. The assay is described as follows: qHTS assay to identify small molecule agonists of the constitutive androstane receptor (CAR) signaling pathway (AID 1224839). Further: series mostly up to about 92 µM; nearly all actives have a fitted effect of over 15% in size. The method in brief: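 A 15-concentration quantitative screen uses HepG2 cells co-transfected stably with human CAR and CYP2B6-2.2kb reporter. Treatment lasts 24 h with 0.75 uM PK11195 final present; ONE-Glo luminescence is the signal.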

Assay [10] in a line: qHTS assay to identify small molecule antagonists of the estrogen related receptor signaling pathway with the pleiotropic PPARgamma coactivator (PGC) from Tox21 10K library - cell viability counter screen (AID 1224840; active means well fitted cell-killing curve with a large enough effect in the repeat runs, not every such curve was filed as active; further: nearly all actives have a fitted effect of over 40% in size). The method in brief: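 PGC/ERR cells, 2,000/well; 6 h pre-incubation 37 C/5% CO2; cpd in DMSO via pin tool; 17.5 h 37 C; CellTiter-Fluor, 30 min; fluorescence.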

Assay [11] in a line: qHTS assay to identify small molecule antagonists of the estrogen related receptor signaling pathway with the pleiotropic PPARgamma coactivator (PGC) from Tox21 10K library (AID 1224841; call rule not given here; further: actives are mostly falling curves and most rising ones were filed inactive; nearly all actives have a fitted effect of over 50% in size; further: potency means the concentration at half of the fitted maximal effect). The method in brief:
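PGC/ERR cell line, 2,000 cells/well; 6 h pre-incubation 37 C/5% CO2; compounds (DMSO) pinned in; 18 h, 37 C; One-Glo, 30 min RT; luminescence.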

Assay [12] is described as follows: qHTS assay to identify small molecule antagonists of the estrogen related receptor (ERR) signaling pathway - cell viability counter screen (AID 1224818). Further: series mostly up to about 46 µM. The method in brief:
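Multiplexed counter screen to separate cytotoxic compounds from true ERR modulators. ERR cells received DMSO-dissolved compounds after a 6 h pre-incubation, were exposed 17.5 h at 37 C, then assayed with CellTiter-Fluor fluorescence.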

Assay [13] in a line: qHTS assay to identify small molecule antagonists of the estrogen related receptor (ERR) signaling pathway (AID 1224819;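 further: luminescence from an ERR-driven luciferase reporter measured with One-Glo reagent; series mostly up to about 46 µM; nearly all actives have a fitted effect of over 50% in size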). The gist of the method:
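Seed ERR cells 2,000/well; rest 6 h at 37 C/5% CO2; pin compounds in DMSO; incubate 18 h at 37 C; add One-Glo; wait 30 min at room temperature; measure luminescence.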

Assay [14] concerns estrogen-related receptor alpha (ERRalpha) with PGC-1alpha coactivator, human. Description: qHTS assay to identify small molecule antagonists of the estrogen related receptor signaling pathway with the pleiotropic PPARgamma coactivator (PGC) (AID 1224821; calls by dose curve;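 further: series mostly up to about 46 µM; lower luminescence signal means antagonism of PGC/ERR signalling; nearly all actives have a fitted effect of over 50% in size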). The gist of the method:
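Cells engineered for PGC/ERR signalling (line from NTP) were plated 6 h at 37 C/5% CO2, then exposed to DMSO-dissolved compound for 18 h at 37 C. Luciferase activity was read by One-Glo luminescence after 30 min at room temperature.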

A short description of assay [15]: qHTS assay to identify small molecule antagonists of the estrogen related receptor signaling pathway with the pleiotropic PPARgamma coactivator (PGC) cell viability counter screen (AID 1224822; further: series mostly up to about 46 µM). The gist of the method: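 Cells: PGC/ERR, 2,000/well, 1536-well format. Pre-incubation 6 h, 37 C/5% CO2. Compound exposure 17.5 h, 37 C. Detection: CellTiter-Fluor, 30 min, fluorescence.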

The nature of assay [16]: qHTS assay to identify small molecule agonists of the estrogen related receptor signaling pathway with the pleiotropic PPARgamma coactivator (PGC) (AID 1224823). The method in brief: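 PGC/ERR reporter cells were seeded, rested 6 h at 37 C/5% CO2, then exposed to compounds in DMSO by pin transfer for 18 h at 37 C. Luciferase activity was read as luminescence after One-Glo reagent and 30 min at room temperature.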

Assay [17] is described as follows: qHTS assay to identify small molecule agonists of the estrogen related receptor signaling pathway with the pleiotropic PPARgamma coactivator (PGC) from Tox21 10K library (AID 1224842). Further: nearly all actives have a fitted effect of over 15% in size. The gist of the method:
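Luminescence from One-Glo (30 min, room temperature) measured after PGC/ERR cells had 18 h at 37 C with pinned compound (23 nL in DMSO). Cells had been seeded at 2,000 per well and pre-incubated 6 h.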

Sequence of Nuclear receptor subfamily 1 group I member 3 (Homo sapiens) (Q14994 whole entry, looked up): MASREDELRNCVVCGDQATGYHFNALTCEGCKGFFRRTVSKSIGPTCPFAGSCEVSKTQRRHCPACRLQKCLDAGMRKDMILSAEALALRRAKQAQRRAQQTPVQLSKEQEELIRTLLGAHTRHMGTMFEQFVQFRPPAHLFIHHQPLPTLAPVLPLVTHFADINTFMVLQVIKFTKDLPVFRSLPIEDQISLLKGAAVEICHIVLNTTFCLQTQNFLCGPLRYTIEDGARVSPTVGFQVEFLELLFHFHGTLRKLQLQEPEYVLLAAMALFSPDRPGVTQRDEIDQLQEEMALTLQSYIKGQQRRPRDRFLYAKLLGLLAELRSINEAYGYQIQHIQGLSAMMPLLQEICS

Regarding `CC1(C)CC(O)CC(C)(C)N1[O]`, the Potency entry in [1], in [3], in [4], in [5], in assay [6] and in assay [7] was “inactive” throughout. Besides, the Potency entry in [8], in assay [9] and in assay [10] was “inactive” each time. Moreover, the outcome in [2] was inactive.

For the compound `O=[N+]([O-])c1ccc(Cl)cc1Cl`, the Potency result in [1], in [3], in [4], in assay [5], in assay [6] and in assay [7] was “inactive” each time. For the same compound, the Potency entry in assay [8], in [9] and in assay [10] was “inactive” in each case. Moreover, the result in [2] was inactive.

As for `CCCN(C1CCN(C(=O)C2CCNCC2)CC1)[C@@H]1CCc2ccc(OC)cc2C1`, the Potency entry in assay [1], in assay [3], in [4], in assay [5], in assay [9] and in assay [10] was “inactive” each time. The Potency result in assay [11] was “inactive”. The compound was classed as inactive in assay [2].

Regarding `OCC(O)c1ccccc1` (centres undefined), the Potency entry in [1], in assay [3], in assay [4], in assay [5], in [6] and in assay [7] was “inactive” in each case. Besides, the Potency result in assay [10] was “inactive”. Besides, the result in assay [2] was inactive.

Turning to `O=c1[nH][nH]c2ccccc12`, the Potency entry in [1], in [3], in [4], in assay [5], in [6] and in assay [7] was “inactive” each time. Further, the Potency result in assay [9] and in assay [10] was “inactive” in each case. Moreover, the compound was called inactive in assay [2]. The Potency in [8] was 55.5 µM (active).

`O=C(Nc1ccccc1)c1cc([N+](=O)[O-])ccc1Cl`: the Potency result in [1], in [13], in [4], in [5], in assay [6] and in assay [7] was “inactive” each time. Moreover, the Potency result in assay [8], in assay [9], in [10] and in [17] was “inactive” in each case. The compound was called inactive in assay [2], in [12], in assay [14], in [15] and in assay [16]. In addition, in assay [11], the Potency is 15.4 µM (active).

On to `CC(O)C(C)O` (centres undefined), for which the Potency result in assay [1], in assay [4], in assay [5], in assay [6], in [7] and in [8] was “inactive” each time. The Potency result in assay [9] and in [10] was “inactive” throughout. For the same compound, the call in assay [2] was inactive.

For `Nc1cccc2c(=O)[nH][nH]c(=O)c12`, the results for the Potency in assay [1] and in assay [11] were 5.52 µM (active) and 61.4 µM (active), respectively. Also, the compound was classed as inactive in assay [2]. Moreover, the Potency entry in [3], in assay [5], in [6], in [7], in assay [9] and in assay [10] was “inactive” throughout.

For `O=[N+]([O-])c1ccccc1CCO`, the Potency entry in assay [1], in assay [3], in assay [4], in assay [5], in assay [6] and in assay [7] was “inactive” each time. Moreover, the call in assay [2] was inactive.

In the case of `CCC(=O)O[C@]1(C(=O)COC)[C@@H](C)C[C@H]2[C@@H]3CCC4=CC(=O)C=C[C@]4(C)C3(F)[C@@H](O)C[C@@]21C` (some centres undefined), the Potency result in assay [1], in [3], in assay [4], in assay [5], in [6] and in assay [7] was “inactive” throughout. The Potency result in assay [8], in assay [9], in assay [10], in assay [11] and in assay [17] was “inactive” throughout. The outcome in assay [2] was inactive.
